# Nrf2 activator = activators of Nrf2 (ARE) signaling; AREc32 ARE-luciferase reporter (MCF7-derived line), luminescence, 24 h; Potency, µM (top dose mostly 46.1 µM), for the others: top-dose activation, most hits filed as activators; actives 0.31% (n = 410,000); also: % of control where 0% means no effect; nearly all actives have a fitted effect of over 65% in size
#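 Steps: seed AREc32_Fluc cells (1000/well, 5% FBS OPTI-MEM); incubate overnight at 37 deg C; add 23 nL compound; incubate 24 hr; add Steady-Glo; hold 30 min RT; read luminescence.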
# Nrf2 block = Nrf2 pathway inhibition; A549 ARE-Fluc reporter, luciferase luminescence, 18-24 h; Potency, µM (doses to about 46 µM), without a hit: top-dose activity change, negative = inhibition, most hits filed as inhibitors; actives 2.1% (n = 360,000); also: % is scaled to controls: 0 for no effect and ±100 for the full control effect; nearly all actives have a fitted effect of over 60% in size
#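 A549 ARE_Fluc cells (5000/well, 5% FBS OPTI-MEM) pre-incubated 2 h, then treated with compounds 18-24 h at 37C/5% CO2 in concentration-response. CellTiter-Fluor viability read first; BugLite luciferase luminescence after 15 min at room temperature gives Nrf2 activity.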
# ELG1 repair inh = ELG1-dependent DNA repair inhibition; HEK293T ELG1-luciferase reporter, luminescence, 16 h; DNA damage induced by 5-fluorouridine; Potency, µM (doses to about 46.1 µM), for inactives: at the top dose activity change, negative = inhibition, most hits filed as inhibitors; actives 2.3% (n = 330,000); AID 504467; also: % is scaled to controls: 0 for no effect and ±100 for the full control effect; nearly all actives have a fitted effect of over 55% in size
#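 DMSO vehicle served as the neutral condition. Each well held 2,000 cells given 5-fluorouridine plus compound; after 16 hr at 37 °C/5% CO2, ONE-Glo was added and luciferase measured 30 min later.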
# IDH1 R132H inh = blocks human mutant IDH1 R132H enzyme | Potency, µM (doses to about 76.6 µM), inactives show top-dose activity change, negative = inhibition, most hits filed as inhibitors | actives 0.093% (n = 390,000) | O75874 | AID 602179 | IDH1-R132H enzyme, NADPH consumption, diaphorase/resazurin fluorescence; also: % is scaled to controls: 0 for no effect and ±100 for the full control effect; nearly all actives have a fitted effect of over 65% in size
# Target sequence (O75874 whole entry R132H, stated change not applied): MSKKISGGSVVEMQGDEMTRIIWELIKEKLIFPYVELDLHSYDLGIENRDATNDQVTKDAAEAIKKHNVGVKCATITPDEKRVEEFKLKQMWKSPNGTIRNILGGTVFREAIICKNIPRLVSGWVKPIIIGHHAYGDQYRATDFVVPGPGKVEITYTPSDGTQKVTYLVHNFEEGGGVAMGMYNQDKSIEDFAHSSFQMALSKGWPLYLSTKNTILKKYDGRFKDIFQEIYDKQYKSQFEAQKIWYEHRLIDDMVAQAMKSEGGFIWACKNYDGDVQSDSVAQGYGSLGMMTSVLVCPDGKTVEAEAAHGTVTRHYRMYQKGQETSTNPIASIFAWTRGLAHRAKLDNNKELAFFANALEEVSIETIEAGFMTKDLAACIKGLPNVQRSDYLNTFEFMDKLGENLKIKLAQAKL
#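 IDH1-R132H (0.5 ug/mL dispensed) in pH 7.5 Tris buffer was preincubated 30 min with compound, then given a substrate mix of 0.016 mM NADPH and 2 mM alpha-KG for 80 min at room temperature; remaining NADPH was read by diaphorase/resazurin fluorescence.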
# A549 viability = A549 cytotoxicity, counter-screen for Nrf2 inhibitors. Potency, µM (titrated, usually from 46 µM), inactives show at the top dose activity change, negative = cytotoxicity, usual class: inhibitors. A549 ARE-Fluc cells, CellTiter-Fluor viability, 18-24 h. actives 0.16% (n = 390,000); also: % is scaled to controls: 0 for no effect and ±100 for the full control effect
#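 A549 ARE_Fluc cells in 5% FBS OPTI-MEM were exposed to compounds in concentration-response for 18-24 h at 37 deg C. Viability was read by CellTiter-Fluor fluorescence (Ex 405/Em 525) after 30 min, before the luciferase read.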
# Numbers without * were called inactive; ? = inconclusive; / = no result given; [ ] = dose if it differs, or a comment. This is a sample that favours compounds with a hit; in the whole collection about 3.8% have one here. Calls follow the shape of the dose curve; as a rule, active = well fitted curve in the direction sought with a large enough effect; inconclusive = small, poorly fitted or top-dose-only effect, or another doubt; inactive = no such curve, though single readings can be large; an effect the other way counts as inactive or inconclusive. Potency is read from the fitted curve at half-maximal effect.
SMILES,Nrf2 activator,Nrf2 block,ELG1 repair inh,IDH1 R132H inh,A549 viability
O=C1/C(=C\c2cc([N+](=O)[O-])ccc2O)SC(=S)N1Cc1ccc(Cl)cc1,14%,?,18µM*,-13%,?
CC(=O)c1sc(-c2ccccc2)cc1NS(=O)(=O)c1ccccc1,0%,0%,3%,6%,5%
COc1ccccc1CNC(=O)CCCn1c(=O)c2cccn2c2ccccc21,4%,?,/,/,-20%
N#C/C(=N\Nc1ccc(Cl)cc1)C(=O)c1ccsc1,6%,16µM*,2.3µM*,8%,?
CCO[C@H]1OC(C(=O)N2CCN(Cc3ccc4c(c3)OCO4)CC2)=C[C@@H](c2cn(C(C)=O)c3ccccc23)[C@@H]1CCCO,-1%,-16%,10µM*,-1%,-12%
CN(C)c1ccc(C=c2c3cc(O)ccc3n3c2cc(-c2ccccc2)[n+]3C)cc1,2%,18µM*,/,?,?
CC1CCCCN1C(=O)c1cccc(NC2=C(Cl)C(=O)N(Cc3ccccc3)C2=O)c1 (stereo not drawn),18%,-13%,10µM*,-4%,0%
Cc1cccc(CNC(=O)c2ccc(N3Cc4ccccc4Oc4ncccc43)s2)c1,-1%,10%,/,1%,-1%
O=C(Nc1nnc(-c2ccccc2F)s1)Nc1ccccc1F,8.9µM*,10%,?,-14%,9%
CN(Cc1ccccc1)S(=O)(=O)c1ccc(-c2cnc(C3CC3)o2)cc1,1%,/,/,11%,4%
COc1cc(/C=N/Nc2ncc(C(F)(F)F)cc2Cl)cc(OC)c1O,6%,-8%,13µM*,0%,3%
COc1ccc(C(CC(=O)c2ccc(O)cc2)S(=O)(=O)c2ccc(C)cc2)cc1 (stereo not drawn),13µM*,6%,?,7%,-15%
CCS(=O)(=O)CCSc1nc(C)cc(C)c1C#N,0%,0%,22%,5%,-1%
CC(CC(=O)Nc1cccc(S(=O)(=O)N2CCCCC2)c1)c1ccccc1 (stereo not drawn),-1%,13µM*,?,11%,?
CCCCN(C)CCNC(=O)c1ccc(Cn2c(=O)[nH]c3cc(OC)c(OC)cc3c2=O)cc1,0%,1%[9.27 µM],/,-10%,1%
O=S1(=O)C=C(Sc2nc3ccccc3s2)c2ccccc21,-2%,18µM*,?,11%,23µM*
O=C(NCC1CCCO1)C(c1ccncc1)N(Cc1cccs1)C(=O)Cn1nnc(-c2ccc(F)cc2)n1 (stereo not drawn),0%,?,?,2%,-6%
C[C@H](CO)N1C[C@H](C)[C@@H](CN(C)S(=O)(=O)c2cccs2)Oc2ccc(NC(=O)Nc3ccccc3)cc2C1=O,1%,3%,23µM*,-7%,2%
Cc1ccc2onc(CC(=O)Nc3ccc(C(C)C)cc3)c2c1,0%,?,/,0%,1%
COc1ccc(Cl)cc1NS(=O)(=O)c1cccc2cccnc12,13µM*,?,0%,1%,-4%
CCC1CCCCN1C(=O)c1ccc([N+](=O)[O-])o1 (stereo not drawn),20µM*,14%,5%,-2%,-1%
CCc1ccc(-c2csc(NC(=O)c3cccnc3)n2)cc1,4%,15µM*,-14%,-2%,-9%
CCc1ccccc1NC(=O)C1CCN(c2nc3ccccc3[nH]2)CC1,-1%,/,/,9%,0%
Cc1ccc(C)c(NS(=O)(=O)c2cc(C(=O)NCCC3=CCCCC3)ccc2C)c1,0%,21µM*,?,17%,?
CNc1cnc(-c2cccc(C(=O)N3CCOCC3)c2)cn1,0%[9.22 µM],/,/,/,/
SMILES,Nrf2 activator,Nrf2 block,ELG1 repair inh,IDH1 R132H inh,A549 viability
Cc1cc(C)cc(NC(=O)COCc2cc(-c3ccc4c(c3)OCO4)on2)c1,0%,?,/,-9%,5%
COc1ccccc1NC(=O)N(Cc1ccco1)Cc1cc2cccc(C)c2[nH]c1=O,7%,-18%,?,7%,-12%
Cc1ccc(-c2nc(NC(=O)CSc3nnc4scc(-c5ccccc5)n34)ns2)cc1,3%,21µM*,12µM*,8%,?
COc1ccccc1NC(=O)c1oc2ccccc2c1NC(=O)c1cccc(OC)c1OC,6%,-3%,/,12%,-1%
Cc1ccc(-c2cc(C(F)(F)F)n3nc(C(=O)Nc4ccon4)cc3n2)cc1C,0%,0%,2%,-8%,0%
Cc1ccccc1CCNC(=O)c1ccc(Cl)c(S(=O)(=O)N2CC(C)OC(C)C2)c1 (stereo not drawn),2%,5.2µM*,?,0%,-5%
O=S(=O)(c1ccc2c(c1)OCCO2)N1CCN(S(=O)(=O)c2ccccc2OC(F)(F)F)CC1,/,-5%,/,/,0%
CC(C)(C)c1ccc(-c2cn(-c3ccc(Br)cc3)c3[n+]2CCCS3)cc1,15%,-27%,4.1µM*,-13%,-12%
Cn1cnnc1SCCCN1C(=O)c2cccc3cccc(c23)C1=O,9%,-10%,10%,3%,-5%
CSc1nn(Cc2cccc(F)c2)c(N(C(C)=O)C(C)=O)c1S(=O)(=O)c1ccccc1,0%,-12%,/,0%,-12%
CCC1Sc2ccccc2N(CC(=O)NCc2ccc(C)cc2)C1=O (stereo not drawn),6%,/,/,-3%,3%
O=c1[nH]c(=O)n([C@H]2C[C@H](O)[C@@H](CO)O2)cc1I,0%,6%,9%,-1%,-1%
CC(C)OC(=O)c1ccc(NCc2cc(O)ccc2O)cc1,13µM*,7%,/,3%,-8%
CNc1ccccc1C(C)(C)c1cc(-c2cccc(Br)c2)no1,5%,?,9.2µM*,-19%,-22%
Cc1ccc(NC(=O)Cc2nnc(SCC(=O)NC3CCCC3)n2C)cc1C,0%,4%,11%,0%,-1%
Cc1ccc(C(=O)N2c3nc(-c4ccco4)nn3C3(CCCCC3)[C@@H]3CCCC[C@@H]32)cc1,6%,?,/,-11%,0%
CC(C)=CCOc1c2ccoc2c(OCC=C(C)C)c2oc(=O)ccc12,0%,1%,23µM*,41%,6%
Cc1c(C(=O)Nc2cccc(F)c2)oc2c1-c1nn(Cc3c(F)cccc3Cl)cc1CC2,4%,?,/,-3%,5%
O=C(Cn1c(=O)c2ccccc2n(CC(=O)Nc2ccc(F)cc2)c1=O)NCCc1ccccc1,1%,?,/,1%,6%
Cc1nnsc1S(=O)c1ccc(Cl)c(Cl)c1 (stereo not drawn),11µM*,-17%,-15%,-5%,-9%
CN(C(=O)CSc1nc2ccc(Cl)cc2[nH]1)C1CCS(=O)(=O)C1 (stereo not drawn),3%,-14%,3%,-3%,11%
Cc1ccc(Cl)cc1N1CCN(C(=O)CN(C2CCCCC2)S(C)(=O)=O)CC1,0%,18µM*,18µM*,3%,-10%
